Here are results for 6 compounds from PubChem BioAssay (NCATS).

Results filed as inconclusive are left out. A number with no mark means an inactive call. Calls of active or inactive are those of the source. Calls come from the whole dose curve; as a rule, active = well fitted curve in the direction sought with a large enough effect; inconclusive = small, poorly fitted or top-dose-only effect, or another doubt; inactive = no such curve, though single readings can be large; an effect the other way counts as inactive or inconclusive.

Assay [1] has as its system MKL-1. In words: qHTS assay to identify novel small-molecules to repurpose for Merkel cell carcinoma treatment (AID 1296009). Note: nearly all actives have a fitted effect of over 60% in size. To be noted: MCC and control cell lines, CellTiter-Glo viability, 72 h; series mostly up to 46 µM. In short, it runs like this:
(§1)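 Dose-response viability screen; 72 hr exposure at 37 degree celsius; CellTiter-Glo added, 10 min room temperature, luminescence read; RLUs scaled between no-cell and DMSO wells.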

For assay [2], the system named is MKL-2. Described as above. To be noted: MCC and control cell lines, CellTiter-Glo viability, 72 h; series mostly up to 46 µM. In short, it runs like this: as §1
In assay [3] the test system is NIH3T3. The description is as above. To be noted: MCC and control cell lines, CellTiter-Glo viability, 72 h; at 44.8 µM (top of the series) unless noted. In short, it runs like this:
as §1

Assay [4] has as its system UISO. The assay is described as above. To be noted: MCC and control cell lines, CellTiter-Glo viability, 72 h; series mostly up to 46 µM. In short, it runs like this:
as §1

Assay [5] deals with WaGa. The description is as above. To be noted: MCC and control cell lines, CellTiter-Glo viability, 72 h; series mostly up to 46 µM. In short, it runs like this:
as §1

Assay [6] relates to C33A. In words: Primary qHTS to identify gynecologic anti-cancer compounds using libraries of approved drugs and bioactive compounds (AID 1345084). Note: nearly all actives have a fitted effect of over 55% in size. To be noted: Gynecologic cancer cell panel viability, ATPlite luminescence, 48 h; series mostly up to 57.5 µM. In short, it runs like this:
(§2)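 Luminescence from the ATPlite ATP-monitoring reagent indicates viable cell number; lower signal means cytotoxicity. Cells received compound 16 h after seeding and were exposed for 48 h across five concentrations.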

Assay [7] relates to CAOV3. The description is as above. To be noted: Gynecologic cancer cell panel viability, ATPlite luminescence, 48 h; series mostly up to 57.5 µM. In short, it runs like this:
as §2

Assay [8] concerns CASKI. Described as above. To be noted: Gynecologic cancer cell panel viability, ATPlite luminescence, 48 h; series mostly up to 57.5 µM. In short, it runs like this: as §2
Assay [9] relates to Es-2. The description is as above. To be noted: Gynecologic cancer cell panel viability, ATPlite luminescence, 48 h; series mostly up to 57.5 µM. In short, it runs like this: as §2
Assay [10] relates to HeLa. The assay is described as above. To be noted: Gynecologic cancer cell panel viability, ATPlite luminescence, 48 h; series mostly up to 57.5 µM. In short, it runs like this: as §2
Assay [11] deals with Hek293T. The description is as above. To be noted: Gynecologic cancer cell panel viability, ATPlite luminescence, 48 h, control line for the selectivity index; series mostly up to 57.5 µM. In short, it runs like this: as §2
Assay [12] concerns OV90. The assay is described as above. To be noted: Gynecologic cancer cell panel viability, ATPlite luminescence, 48 h; series mostly up to 57.5 µM. In short, it runs like this:
as §2

The test system of assay [13] is PA-1. Described as above. To be noted: Gynecologic cancer cell panel viability, ATPlite luminescence, 48 h; series mostly up to 57.5 µM. In short, it runs like this:
as §2

The subject of assay [14] is SKOV3. The assay is described as above. To be noted: Gynecologic cancer cell panel viability, ATPlite luminescence, 48 h; series mostly up to 57.5 µM. In short, it runs like this: as §2
For assay [15], the system named is Tov-21-G. The assay is described as above. To be noted: Gynecologic cancer cell panel viability, ATPlite luminescence, 48 h; series mostly up to 57.5 µM. In short, it runs like this: as §2
Assay [16] has as its system Tov112D. The assay is described as above. To be noted: Gynecologic cancer cell panel viability, ATPlite luminescence, 48 h; series mostly up to 57.5 µM. In short, it runs like this: as §2
Assay [17] can be described thus: Drug repurposing screens with cells derived from glioblastoma tumor samples (AID 1345199). Note: nearly all actives have a fitted effect of over 40% in size. Note: potency is the fitted concentration of half-maximal effect. To be noted: GBM patient neurospheres viability, ATP luminescence, 48 h. In short, it runs like this:
(§3)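 Primary testing used CD133+ neurospheres from four GBM patients, seven concentrations, 48 h exposure and ATP-based viability; confirmation added three slower-growing patient lines.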

The subject of assay [18] is astro. The description is as above. To be noted: viability, ATP luminescence, 48 h; series mostly up to 45.9 µM. In short, it runs like this:
as §3

In assay [19] the test system is JEG-3. In words: Primary qHTS to identify gynecologic anti-cancer compounds using libraries of approved drugs and bioactive compounds (AID 1345084). Note: nearly all actives have a fitted effect of over 55% in size. To be noted: Gynecologic cancer cell panel viability, ATPlite luminescence, 48 h; series mostly up to 57.5 µM. In short, it runs like this:
as §2

Setting [20] is: at 45.9 µM (top of the series), tumour line B.
The mark [21] stands for this setting: at 45.9 µM (top of the series), tumour line D.
[22] abbreviates: at 46.1 µM (top of the series), tumour line C.
% is set by controls: 0 for no effect and ±100 for the full control effect.

On to `Cc1ncc([N+](=O)[O-])n1CC(C)O` (stereo not drawn), for which the Potency result in assay [1], in assay [2], in [4], in [5], in assay [6] and in assay [7] was “inactive” throughout. Also, the Potency entry in [8], in assay [9], in [10], in assay [11], in assay [12] and in [13] was “inactive” in each case. In addition, the Potency result in assay [14], in [15], in [16] and in [18] was “inactive” throughout. For the same compound, the outcome in assay [3] was inactive. In addition, the activity, negative = cell killing in [17] (setting [20]) was -7.1%; in assay [17] (setting [21]) it was 3.12%; in assay [17] (at 46 µM (top of the series), tumour line A), -20.2%; in assay [17] (setting [22]) it was -8.86%.
As to `COc1cc2c(cc1OC)C1CC(=O)C(CC(C)C)CN1CC2` (stereo not drawn), the Potency result in assay [1], in [2], in assay [4] and in [5] was “inactive” throughout. For the same compound, in assay [3], the result was inactive.
Consider `Cc1cc2c(s1)Nc1ccccc1N=C2N1CCN(C)CC1`, for which the Potency result in assay [1], in [2], in assay [4], in assay [5], in assay [6] and in assay [7] was “inactive” in each case. Moreover, the Potency entry in [8], in assay [9], in assay [10], in [11], in [19] and in assay [12] was “inactive” in each case. In addition, the Potency entry in assay [13], in [14], in [15], in assay [16] and in assay [18] was “inactive” each time. Besides, in [3], the outcome was inactive. The activity, negative = cell killing in [17] (setting [20]) was -20.2%; in assay [17] (setting [21]), -20.6%; in [17] (setting [22]), -6.39%. For the same compound, the Potency in assay [17] (tumour line A) was 12.6 µM (active).
In the case of `CN(C)C(=O)COC(=O)Cc1ccc(OC(=O)c2ccc(N=C(N)N)cc2)cc1`, the Potency entry in [1], in assay [2], in assay [4], in assay [5], in [6] and in assay [7] was “inactive” throughout. The Potency result in [8], in [9], in [10], in assay [11], in assay [19] and in assay [12] was “inactive” each time. The Potency entry in assay [13], in assay [15], in assay [16] and in assay [18] was “inactive” in each case. In assay [3], the result was inactive. Besides, the results for the activity, negative = cell killing in assay [17] (setting [20]), in assay [17] (setting [21]) and in assay [17] (setting [22]) were -12.3%, 2.44% and -19.5%, respectively.
With `O=C(NCCO[N+](=O)[O-])c1cccnc1`, the Potency result in [1], in assay [2], in assay [4], in [5], in [6] and in assay [7] was “inactive” throughout. For the same compound, the Potency entry in [8], in [9], in [10], in [11], in assay [19] and in assay [12] was “inactive” each time. Besides, the Potency entry in [13], in assay [14], in assay [15], in assay [16] and in [18] was “inactive” throughout. Moreover, the compound was called inactive in [3].
As for `CCC1=C(C)CN(C(=O)NCCc2ccc(S(=O)(=O)NC(=O)NC3CCC(C)CC3)cc2)C1=O` (stereo not drawn), the Potency result in [1], in assay [2], in [4], in assay [5], in assay [6] and in [7] was “inactive” each time. Further, the Potency entry in [8], in assay [9], in assay [10], in [11], in assay [19] and in assay [12] was “inactive” in each case. Also, the Potency result in [13], in assay [15], in assay [16] and in assay [18] was “inactive” throughout. Moreover, the call in [3] was inactive.
